Experimental data published in PubChem BioAssay (Tox21).
Inconclusive results are not listed. Calls of active or inactive are those of the source. Unless noted, calls come from the whole dose curve.

What was measured:
[1] = qHTS assay to identify small molecule antagonists of the estrogen related receptor signaling pathway with the pleiotropic PPARgamma coactivator (PGC) from Tox21 10K library - cell viability counter screen (AID 1224840; active = well fitted cell-killing curve with a large enough effect in the repeat runs, not every such curve was filed as active; note: nearly all actives have a fitted effect of over 40% in size)
Procedure, shortened: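 PGC/ERR cells (2,000/well) plated 6 h, then compound-treated for 17.5 h at 37 C. Viability measured by CellTiter-Fluor fluorescence after 30 min at 37 C, multiplexed with the pathway assay.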

[2] = target: Thyrotropin receptor (Homo sapiens) (UniProt P16473); assay: qHTS assay to identify small molecule agonists of the thyroid stimulating hormone receptor (TSHR) signaling pathway (AID 1224843); note: nearly all actives have a fitted effect of over 45% in size
Procedure, shortened: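 HEK293 cells stably bearing the thyrotropin receptor were plated at 800 cells/well and challenged with compound (30 min, RT). Accumulated cAMP was quantified via cAMP-d2 competing for cryptate-tagged antibody.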

[3] = qHTS assay to identify small molecule agonists of H2AX (AID 1224845; active = well fitted activation curve with a large enough effect in the signal ratio in the repeat runs, not every such curve was filed as active; the % refers to the signal ratio)
Procedure, shortened: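 Phospho-H2AX Ser139 measured by HTRF (ex 320 nm; em 665 and 620 nm) after 24 hr antibody incubation. Compounds, 15 concentrations, 0.76% DMSO, were applied to CHO-K1 cells for 3hr at 37C before lysis.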

[4] = qHTS assay to identify small molecule agonists of the hypoxia (HIF-1) signaling pathway (AID 1224846; active = well fitted activation curve with a large enough effect in the signal ratio in the repeat runs, not every such curve was filed as active; the % refers to the signal ratio)
Procedure, shortened: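 HRE-bla ME-180 beta-lactamase reporter cells in medium with 0.5% dialyzed FBS, pre-incubated 5 h then exposed to compounds 17 h at 37C, 5% CO2; reporter induction read with CCF4-AM FRET substrate.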

[5] = qHTS assay to identify small molecule agonists of H2AX - cell viability counter screen (AID 1224847);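 note: wild-type CHO-K1 cells; top concentration of the series differs between compounds; nearly all actives have a fitted effect of over 30% in size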
Procedure, shortened: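 Counter-screen for viability: CellTiter-Glo ATP luminescence read after 3 h compound treatment (15-point titration, 0.76% DMSO final) of CHO-K1 cells at 37C, with 30 min room-temperature reagent incubation.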

[6] = qHTS assay to identify small molecule agonists of the hypoxia (HIF-1) signaling pathway - cell viability counter screen (AID 1224844); note: nearly all actives have a fitted effect of over 50% in size
Procedure, shortened: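 HRE-bla ME-180 cells, 2,000/well in 0.5% dialyzed FBS medium, treated 17 h at 37C with compounds. Viability read in the same wells as the bla reporter, by CellTiter-Glo luminescence after 30 min at room temperature.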

[7] = qHTS assay to identify small molecule antagonists of the estrogen related receptor signaling pathway with the pleiotropic PPARgamma coactivator (PGC) from Tox21 10K library (AID 1224841; call rule not given here; note: actives are mostly falling curves and most rising ones were filed inactive; nearly all actives have a fitted effect of over 50% in size)
Procedure, shortened: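 PGC/ERR cell line, 2,000 cells/well, pre-incubated 6 hours at 37 C, then exposed to compounds for 18 hours at 37 C; luciferase read with One-Glo luminescence after 30 min at room temperature.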

[8] = qHTS assay to identify small molecule agonists of the estrogen related receptor signaling pathway with the pleiotropic PPARgamma coactivator (PGC) from Tox21 10K library (AID 1224842; active = well fitted curve in the direction sought with a large enough effect in the repeat runs; an effect the other way counts as inactive or inconclusive; note: nearly all actives have a fitted effect of over 15% in size)
Procedure, shortened: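 Luminescence from One-Glo (30 min, room temperature) measured after PGC/ERR cells had 18 h at 37 C with pinned compound (23 nL in DMSO). Cells had been seeded at 2,000 per well and pre-incubated 6 h.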

[9] = qHTS assay to identify small molecule antagonists of the estrogen related receptor (ERR) signaling pathway from Tox21 library (AID 1224848; active = well fitted curve in the direction sought with a large enough effect in the repeat runs; an effect the other way counts as inactive or inconclusive; note: nearly all actives have a fitted effect of over 50% in size)
Procedure, shortened: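 Reading was by luminescence 30 min after ONE-Glo addition. Before that, ERR cells at 2,000 per well had rested 6 h at 37 C/5% CO2 and then received pin-tooled compounds in DMSO for 18 h at 37 C.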

[10] = qHTS assay to identify small molecule agonists of the estrogen related receptor (ERR) signaling pathway from Tox21 library (AID 1224849); details: ERR reporter cell line, ONE-Glo luciferase, 18 h; at 92.4 µM (top of the series) unless noted; note: nearly all actives have a fitted effect of over 15% in size
Procedure, shortened: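 ERR reporter cells (NTP line) pre-incubated 6 hours at 37 C, then exposed to compounds for 18 hours at 37 C. ONE-Glo luciferase luminescence was read after 30 minutes at room temperature.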
% is set by controls: 0 for no effect and ±100 for the full control effect.

Thyrotropin receptor (Homo sapiens), sequence (P16473 whole entry, looked up): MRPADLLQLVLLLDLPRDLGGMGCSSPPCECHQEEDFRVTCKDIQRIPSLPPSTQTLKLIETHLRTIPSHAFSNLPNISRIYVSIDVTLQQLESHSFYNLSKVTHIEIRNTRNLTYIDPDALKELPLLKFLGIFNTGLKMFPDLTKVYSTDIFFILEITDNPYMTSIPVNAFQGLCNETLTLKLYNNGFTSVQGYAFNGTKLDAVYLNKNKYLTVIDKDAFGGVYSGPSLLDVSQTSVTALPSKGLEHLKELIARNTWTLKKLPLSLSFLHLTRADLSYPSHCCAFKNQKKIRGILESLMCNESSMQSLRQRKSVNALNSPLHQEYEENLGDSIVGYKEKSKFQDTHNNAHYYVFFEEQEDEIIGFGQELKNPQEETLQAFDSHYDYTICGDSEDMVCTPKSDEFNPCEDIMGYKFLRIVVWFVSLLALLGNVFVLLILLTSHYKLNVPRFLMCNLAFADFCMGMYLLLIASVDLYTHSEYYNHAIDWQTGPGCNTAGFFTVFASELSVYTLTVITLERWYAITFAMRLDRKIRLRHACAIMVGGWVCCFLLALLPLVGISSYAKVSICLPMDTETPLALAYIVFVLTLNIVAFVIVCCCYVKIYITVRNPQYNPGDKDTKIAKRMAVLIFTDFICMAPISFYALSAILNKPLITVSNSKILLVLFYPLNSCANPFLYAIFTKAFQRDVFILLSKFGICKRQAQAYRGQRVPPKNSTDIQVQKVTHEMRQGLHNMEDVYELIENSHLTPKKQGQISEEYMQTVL

CC(C)(O)c1ccc(C(C)(C)O)cc1
inactive: outcome [1] | Potency [2] | outcome [3] | outcome [4] | outcome [5]

CCOC(=O)CN1CCCC1=O
inactive: outcome [1] | outcome [6] | outcome [3] | outcome [4] | outcome [5]

C/C(=N\O)c1ccc(OCC(=O)N2CCCCC2)cc1
inactive: Potency [2] | outcome [6] | outcome [3] | outcome [5]

CN(C)CCc1c[nH]c2ccc(C[C@H]3COC(=O)N3)cc12
inactive: Potency [2] | outcome [3] | outcome [4] | outcome [5]

NC[C@H]1O[C@H](O[C@H]2[C@H](O)[C@@H](O[C@H]3O[C@H](CO)[C@@H](O)[C@H](N)[C@H]3O)[C@H](N)C[C@@H]2N)[C@H](N)[C@@H](O)[C@@H]1O
inactive: activation [2] -7.89% [at 19 µM] | activation (H2AX phosphorylation) [3] -4.26% [at 31.6 µM] | activation [4] -0.993% [at 15.8 µM] | activity change, negative = cytotoxicity [5] -0.161% [at 31.6 µM]

O=C(c1ccccc1)c1cccc(O)c1
inactive: Potency [2] | outcome [3]

C=CCOC(=O)CCCCCCCC
inactive: outcome [3] | outcome [4] | outcome [5]

CCCCNCC
inactive: Potency [2] | outcome [6] | outcome [3] | outcome [4] | outcome [5]

CCC(=O)OCCOc1ccccc1
inactive: Potency [2] | outcome [6] | outcome [3] | outcome [4] | outcome [5]

CC(=O)Oc1ccc(C(C)=O)cc1
inactive: Potency [2] | outcome [6] | outcome [3] | outcome [5]

Nc1cc(S(=O)(=O)O)ccc1O
inactive: Potency [7] | Potency [8] | outcome [6] | outcome [5] | outcome [9] | activity change, positive = activation [10] 6.11%

C[C@@H]1NC(=O)[C@@H](N)CNC(=O)[C@H](C2CCNC(N)=N2)NC(=O)/C(=C/NC(N)=O)NC(=O)[C@H](CNC(=O)C[C@@H](N)CCCN)NC1=O (some centres not stated)
inactive: activation [2] -10.7% [at 0.349 µM] | activity change, negative = cytotoxicity [6] 3.53% [at 0.29 µM] | activation (H2AX phosphorylation) [3] -2.47% [at 0.582 µM] | activation [4] -0.509% [at 0.291 µM] | activity change, negative = cytotoxicity [5] 1.7% [at 0.582 µM]

CCc1ncc(C)[nH]1
inactive: Potency [2] | outcome [3] | outcome [4] | outcome [5]

NNC(=O)CCCCC(=O)NN
inactive: Potency [7] | Potency [8] | outcome [6] | outcome [3] | outcome [5] | outcome [9] | activity change, positive = activation [10] 0.359%

CC(C)(C)C(=O)CCc1ccc(Cl)cc1
inactive: Potency [7] | Potency [8] | outcome [6] | outcome [3] | outcome [4] | outcome [5] | outcome [9] | activity change, positive = activation [10] 2.37%

Cc1ccc(O)c(C(=O)c2ccccc2)c1
inactive: Potency [7] | Potency [2] | outcome [3] | outcome [4] | outcome [9] | activity change, positive = activation [10] -3.28%

O=C(O)COc1ccc2ccccc2c1
inactive: outcome [6] | outcome [3] | outcome [4] | outcome [5]

CC(C)(C)C(=O)NCCCC(=O)O
inactive: Potency [2] | outcome [6] | outcome [3] | outcome [4] | outcome [5]

COc1cc(C(=O)NC2CCCNC2)cc(OC)c1OC (configuration not stated)
inactive: Potency [2] | outcome [6] | outcome [3] | outcome [4] | outcome [5]

C=CCCCCCCCCOC(C)=O
inactive: Potency [7] | Potency [8] | outcome [6] | outcome [3] | outcome [4] | outcome [5] | outcome [9] | activity change, positive = activation [10] 7.36%

C=CC(C)(CCC=C(C)C)OC(=O)C(C)C (configuration not stated)
inactive: Potency [2] | outcome [6] | outcome [3] | outcome [4] | outcome [5]

CCC(C)SSC(C)CC (configuration not stated)
inactive: Potency [2] | outcome [6] | outcome [3] | outcome [5]

CCCc1ccc(O)c(OC)c1
inactive: Potency [2] | outcome [6] | outcome [3] | outcome [4] | outcome [5]

CC(=O)OC1CCC(C(C)(C)C)CC1 (configuration not stated)
inactive: Potency [2] | outcome [6] | outcome [3] | outcome [4] | outcome [5]

CCCCCCCCCCCCCC(=O)OCC
inactive: Potency [2] | outcome [6] | outcome [3] | outcome [4] | outcome [5]

OCCC(F)(F)C(F)(F)C(F)(F)C(F)(F)C(F)(F)C(F)(F)F
inactive: Potency [2] | outcome [3] | outcome [5]

Cc1nnc(C(=O)NC(C)(C)c2nc(C(=O)NCc3ccc(F)cc3)c(O)c(=O)n2C)o1
inactive: Potency [7] | Potency [8] | Potency [2] | outcome [3] | outcome [5] | outcome [9] | activity change, positive = activation [10] 9.04% [at 42.5 µM]

COc1cc2nc(N3CCN(C(=O)C4CCCO4)CC3)nc(N)c2cc1OC (configuration not stated)
inactive: Potency [7] | Potency [8] | outcome [6] | outcome [3] | outcome [5] | outcome [9]

CN(C)CCc1c[nH]c2ccc(CS(=O)(=O)N3CCCC3)cc12
inactive: Potency [2] | outcome [6] | outcome [3] | outcome [4] | outcome [5]

O=CN1CCCCC1
inactive: Potency [2] | outcome [6] | outcome [3] | outcome [4] | outcome [5]

O=S(=O)(O)c1cc(I)c(O)c2ncccc12
inactive: Potency [7] | Potency [8] | Potency [2] | outcome [6] | outcome [4] | outcome [5] | outcome [9] | activity change, positive = activation [10] 2.69% [at 42.5 µM]

O=S(=O)(O)c1ccc(Cl)cc1
inactive: outcome [6] | outcome [3] | outcome [4]

CN(C)c1ccncc1
inactive: Potency [2] | outcome [6] | outcome [3] | outcome [5] | outcome [9] | activity change, positive = activation [10] -2.4%

Cc1cc2c(cc1CC(=O)c1sccc1S(=O)(=O)Nc1onc(C)c1Cl)OCO2
inactive: outcome [6] | outcome [3] | outcome [4] | outcome [5]

C=CC(=O)OCC[N+](C)(C)C
inactive: Potency [2] | outcome [6] | outcome [3] | outcome [5]

CC(=O)Nc1ccc(S(=O)(=O)Nc2cc(C)on2)cc1
inactive: Potency [2] | outcome [6] | outcome [3] | outcome [4] | outcome [5]

CCCCCCCC(=O)N(C)C
inactive: Potency [7] | Potency [8] | outcome [3] | outcome [4] | outcome [5] | outcome [9] | activity change, positive = activation [10] 2.8%

CC(C)C(=O)Nc1cccc(C2CN3CCSC3=N2)c1 (configuration not stated)
inactive: Potency [2] | outcome [3] | outcome [4] | outcome [5]

CC(CN1CC(=O)NC(=O)C1)N1CC(=O)NC(=O)C1 (configuration not stated)
inactive: Potency [7] | Potency [8] | outcome [6] | outcome [3] | outcome [5] | outcome [9] | activity change, positive = activation [10] -5.55%

CCCCCCCCCCCCCCBr
inactive: Potency [2] | outcome [6] | outcome [3] | outcome [4] | outcome [5]
